Data published in publication PMC4336329 (PLoS ONE, 2015).
In all, about 310,000 compounds went through this assay and about 14,000 (4.5%) showed an effect of 50% or more. The effect is printed as a negative number. This excerpt belongs to a sample that is enriched for strong results.

These compounds were tested against human ether-à-go-go-related gene (hERG) potassium channel (human, UniProt Q12809) (assay: primary screen, population patch clamp on CHO cells stably expressing hERG; higher = less effect of the substance).
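Also: peak tail current of the secondary pulse compared with the same well before compound.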

Sequence of human ether-à-go-go-related gene (hERG) potassium channel (Q12809 whole entry, looked up): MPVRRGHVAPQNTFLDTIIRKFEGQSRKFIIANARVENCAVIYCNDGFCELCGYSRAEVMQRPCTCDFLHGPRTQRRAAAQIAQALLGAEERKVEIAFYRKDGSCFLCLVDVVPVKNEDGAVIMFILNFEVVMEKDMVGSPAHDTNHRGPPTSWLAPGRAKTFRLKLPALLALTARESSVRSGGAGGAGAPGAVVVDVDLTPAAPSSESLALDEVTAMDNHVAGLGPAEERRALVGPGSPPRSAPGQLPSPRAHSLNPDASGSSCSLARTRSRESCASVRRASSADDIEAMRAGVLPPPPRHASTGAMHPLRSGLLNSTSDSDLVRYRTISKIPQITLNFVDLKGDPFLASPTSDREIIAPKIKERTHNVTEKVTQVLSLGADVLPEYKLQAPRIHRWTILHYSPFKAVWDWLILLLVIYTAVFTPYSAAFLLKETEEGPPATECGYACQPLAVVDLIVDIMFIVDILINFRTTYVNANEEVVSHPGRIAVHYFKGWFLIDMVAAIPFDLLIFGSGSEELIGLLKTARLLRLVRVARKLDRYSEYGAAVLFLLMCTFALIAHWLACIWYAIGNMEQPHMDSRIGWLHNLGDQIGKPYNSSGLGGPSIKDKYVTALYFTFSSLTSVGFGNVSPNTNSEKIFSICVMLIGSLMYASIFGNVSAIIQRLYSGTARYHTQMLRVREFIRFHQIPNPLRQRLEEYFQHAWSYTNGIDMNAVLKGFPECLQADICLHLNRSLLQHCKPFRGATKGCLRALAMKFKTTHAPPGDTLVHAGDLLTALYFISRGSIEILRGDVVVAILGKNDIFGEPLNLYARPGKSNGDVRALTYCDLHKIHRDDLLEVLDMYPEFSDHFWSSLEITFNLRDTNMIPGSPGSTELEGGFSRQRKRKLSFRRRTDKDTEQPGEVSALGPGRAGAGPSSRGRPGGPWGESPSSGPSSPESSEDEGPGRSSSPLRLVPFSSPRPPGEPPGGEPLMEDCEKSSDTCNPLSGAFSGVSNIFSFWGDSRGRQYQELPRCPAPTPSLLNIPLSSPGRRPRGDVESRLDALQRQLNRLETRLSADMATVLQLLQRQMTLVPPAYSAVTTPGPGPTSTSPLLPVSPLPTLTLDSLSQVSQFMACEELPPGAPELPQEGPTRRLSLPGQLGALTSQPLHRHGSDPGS

| Structure (SMILES) | hERG current change (%, negative = inhibition) at 10uM [%] |
| --- | --- |
| Cc1ccc(-c2nnn(CC(=O)N(Cc3ccc(F)cc3)C(C(=O)NC3CCCC3)c3ccncc3)n2)o1 (stereo not drawn) | -12.4 |
| O=C(CCNC(=O)C1CCN(S(=O)(=O)c2ccc(F)cc2)CC1)NCc1ccccc1 | 2.4 |
| O=C(c1ccc(F)cc1)C1CCN(C(=S)Nc2ccccc2)CC1 | -28.8 |
| COc1ccc(C2(C(=O)NCCCN(C)C)CCOCC2)cc1 | 7.45 |
| Cc1cc(N2CCCN(C)CC2)nc2cc(Cl)ccc12 | -61.7 |
| Cc1sc2ncnc(N3CCC(C(=O)Nc4ccc(Br)cc4Br)CC3)c2c1C | -7.07 |
| NS(=O)(=O)c1ccc(CCNC(=O)CNCCc2ccccc2)cc1 | 16.2 |
| CC(=O)c1cnc2cc(-c3ccc(C)cc3)nn2c1C | -4.26 |
| COc1ccc(C2/C(=C(/O)c3ccc(C)cc3)C(=O)C(=O)N2CC2CCCO2)cc1OC (stereo not drawn) | 20.8 |
| Nc1c(/C=C2\C=Nc3ccccc32)c(=O)nc2sc(CC(=O)N3CCOCC3)nn12 | 17.2 |
| O=C(CN1CCN(S(=O)(=O)c2ccc(F)cc2)CC1)Nc1cccc(C(F)(F)F)c1 | -55.5 |
| COCCN(CCOC)S(=O)(=O)c1ccc(OC)cc1 | 8.79 |
| Cl.O=C(CN1CCCC1)Nc1cccc(Cl)c1 | -3.66 |
| COc1ccc(OC(C)C(=O)N2CCC(C)CC2)cc1 (stereo not drawn) | -5.47 |
| CS(=O)(=O)c1ccccc1C(=O)Nc1cc(Cl)ccc1-n1cncn1 | 13.4 |
| CCCCn1c(N)c(N(CCOC)C(=O)c2ccco2)c(=O)[nH]c1=O | 0.12 |
| CCCCN(CC)CCNC(=S)Nc1ccc2nc(N3CCN(C)CC3)cc(C)c2c1 | -0.781 |
| Cc1nc(N2CCN(S(=O)(=O)c3ccc(F)cc3)CC2)c2c(C)c(C)sc2n1 | -6.58 |
| OC1=C(O)c2nc3ccccc3nc21 | -1.17 |
| COc1ccc(CN2CCC(Oc3ccc(C(=O)N4CCCC4)cc3)CC2)c(F)c1 | -51.4 |
| O=C(CC1OC(=O)c2ccccc21)Nc1cc(S(=O)(=O)N2CCOCC2)ccc1OCC(F)(F)F (stereo not drawn) | -52.2 |

| Structure (SMILES) | hERG current change (%, negative = inhibition) at 10uM [%] |
| --- | --- |
| O=[N+]([O-])c1cccc(S(=O)(=O)[N-]c2nc3ccccc3nc2-n2cc[n+](Cc3ccccc3)c2)c1 | -5.11 |
| O=C(CCN1CCOCC1)Nc1ccc(Br)cc1C(=O)c1ccccc1 | -19.6 |
| O=C(N/N=C/c1ccc(O)cc1O)C(=O)N/N=C/c1ccc(O)cc1O | 14.1 |
| O=C(NCC1CCCO1)C(c1ccco1)N(Cc1ccc(F)cc1)C(=O)CN1C(=O)c2ccccc2S1(=O)=O (stereo not drawn) | -7.48 |
| COc1ccccc1NC(=O)c1ccc2nc(C)c(C)nc2c1 | -16.1 |
| O=C(NCC(c1cccs1)N1CCOCC1)c1cc(-c2ccccn2)nc2ccccc12 (stereo not drawn) | -23 |
| O=C(NCCCN1CCN(Cc2ccccc2Cl)CC1)Nc1ccccc1 | -56.8 |
| Cc1ccc(OCCCCN2CCCCC2)cc1 | -12.1 |
| O=C(CSc1n[nH]c(=O)n1Cc1ccco1)c1ccc2c(c1)OCCO2 | 15 |
| O=C(c1sccc1Br)N1CCN(Cc2ccc3c(c2)OCO3)CC1 | -11 |
| COc1ccc(OC)c(C(=O)NC(CC(N)=O)c2ccc(NCCN3CCCC3)c([N+](=O)[O-])c2)c1 (stereo not drawn) | 8.75 |
| O=C(CCNC(=O)Cn1ccc2ccccc2c1=O)NCCN1CCN(c2ccccc2F)CC1 | 6.8 |
| CCCCN1C=CC(=C2C(=O)c3ccccc3C2=O)C=C1 | -1.69 |
| Cn1c(N2CCN(S(=O)(=O)c3ccc(Cl)cc3)CC2)nc2ccccc21 | -34 |
| Cc1ccc(C)c(OCc2cc(C(=O)N3CCN(C(=O)c4ccco4)CC3)no2)c1 | -10.7 |
| Cc1sc2ncnc(N3CCN(S(=O)(=O)c4ccc(F)cc4)CC3)c2c1C | -50.9 |
| O=C(Nc1ccc(Cl)c(C(F)(F)F)c1)N1CCCC(O)C1 (stereo not drawn) | 10.9 |
| CC(C)(C)c1ccc(C(=O)NCC2CCCN2S(=O)(=O)c2ccccc2)cc1 (stereo not drawn) | -6.28 |
| COc1cccc2cc(-c3csc(NC(=O)CCC(=O)NCCCN4CCC(C)CC4)n3)c(=O)oc12 | -51.9 |
| CCCCC(C(=O)O)C(C)CC(=O)Nc1nncs1 (stereo not drawn) | 13.1 |
| COc1ccc(-n2c(SCC(=O)Nc3nc(C)cs3)nnc2-c2ccoc2C)cc1 | -81 |
